Screen size: about 65,000 compounds; about 1,200 (1.8%) were called active. Shown is part of a subset that was picked to be rich in actives. Values without a mark were called inactive. Cut-off read from the data, not from the text of the source: active = inhibition above about 50%; inactive = the rest.

The test concerns the target Gag-Pol polyprotein (Human immunodeficiency virus type 1 group M subtype B (isolate HXB2)) (UniProt P04585). The test can be described thus: blockers of HIV-1 RNase H RNA/DNA cleavage – biochemical, fluorescence, primary screen (AID 565). As to conditions: RT-RNase H RNA/DNA duplex cleavage, at 10 µM, hits give high values.
For the molecule `O=C(OCc1nnc(-c2ccccc2)o1)c1ccc2c(c1)C(=O)N(CCc1ccccc1)C2=O`, the inhibition was 16.2%.

On to `Cc1nn(-c2ccccc2)c(C)c1C(=O)OCC(=O)NC(=O)NC1CCCCC1`, for which the inhibition is 7.28%.

On to `Cc1c(C(=O)CN2CCOCC2)[nH]c2ccccc12`, for which the inhibition was -6.56%. Next, `Cc1cc(Br)ccc1NC(=O)C1CCCO1` (stereo not drawn): -14.4%; `CN1CCC2(CC1)NC(=O)NC2=O`: -0.41%; `Cc1cc(=O)n2nc(N3CCCC(C(=O)NCCC4=CCCCC4)C3)sc2n1` (stereo not drawn): -4.48%. As to `CCOCCCNC(=O)Cc1cc(=O)[nH]c(=O)[nH]1`, the inhibition was 5.5%.

With `COc1ccc(CN2C(=O)CN=C2Nc2ccc(C)cc2C)cc1`, the inhibition is -7.04%.

In the case of `O=C(CN1C(=O)CCC1=O)Nc1ccc(S(=O)(=O)N2CCOCC2)cc1`, the inhibition is -11.6%. As to `CCc1nc(Nc2ccc3nccnc3c2)c2oc3ccccc3c2n1`, the inhibition was -0.27%. Next, `Cn1nnc(NC(=O)CSc2ncn[nH]2)n1`: -0.52%. Turning to `CCOc1cc(/C=N/O)cc(Br)c1OC`, the inhibition was -18.2%.

As for `COc1ccc(OCC(=O)N2CCOCC2)cc1`, the inhibition was -8.89%. Next, `O=C(CN1C(=O)CSc2ncccc21)N1CCOCC1`: -4.9%; `Cc1ccc(Cn2nnnc2CN2CCC(n3nnc4ccccc43)CC2)cc1`: 68.7% (active); `O=C1c2ccncc2C(=O)N1C1CCCCC1`: -26.2%.

For the molecule `CCOc1cccc(-n2nnnc2-c2ccc(OC)cc2)c1`, the inhibition is -27.8%. In the case of `N#Cc1ccc(COC(=O)Cn2nnc(-c3ccccc3)n2)cc1`, the inhibition is -12.9%.

Consider `CC12C(=O)N(n3cnnc3)C(=O)C1C1C=CC2C1` (stereo not drawn), for which the inhibition is 1.01%. With `CN1CCN(c2nc3c(c(=O)[nH]c(=O)n3C)n2Cc2cccc3ccccc23)CC1`, the inhibition is -0.99%. As for `Cc1ccc2cccc(O)c2[n+]1[O-]`, the figure is 63.1% (active). Next, `C#CCN1C(=O)C(O)(CC(=O)c2cc(OC)ccc2OC)c2ccccc21` (stereo not drawn): -25.6%. As to `Cc1ccc(NC(=O)c2nc[nH]c2C(=O)N2CCCCC2)c(C(=O)c2ccccc2)c1`, the inhibition was 2.94%. As for `Cc1ccc(-n2c(N)c(C(=O)N3CCOCC3)sc2=S)c(C)c1`, the figure is 79.7% (active); as for `COc1ccc(OCCCON2C(=O)c3ccccc3C2=O)cc1`, -68.1%; as for `CC(=O)c1c(N2CCOCC2)nc(=S)n(-c2cc(C)ccc2C)c1C`, -1.2%. Take `C[C@H](NC(=O)OC(C)(C)C)c1nnc(SCC(N)=O)o1`: the inhibition was -8.59%. Take `COc1ccc(Nc2oc(-c3ccccc3Cl)nc2C#N)cc1`: the inhibition was 54.5% (active).

For the molecule `CCCc1[nH]nc2c1C(C1CC=CCC1)C(C#N)=C(N)O2` (stereo not drawn), the inhibition was -53.6%. Next, `c1ccc(-c2nnc3n2NC(c2ccc4c(c2)OCO4)S3)cc1` (stereo not drawn): 67.9% (active); `N#Cc1nc(-c2ccc(OCc3ccccc3)cc2)oc1NCCCN1CCOCC1`: -42.2%. In the case of `Cc1ccnc(N2CCCC(C(=O)Nc3cc(F)ccc3C)C2)n1` (stereo not drawn), the inhibition is 58.3% (active).

As to `O=C(Nc1nc(-c2ccncc2)cs1)C1COc2ccccc2O1` (stereo not drawn), the inhibition is 83.8% (active).

Take `CCCc1[nH]nc2c1C(c1ccc(OC)c(Cn3nc(C)c(Br)c3C)c1)C(C#N)=C(N)O2` (stereo not drawn): the inhibition is 7.36%. As for `C/C(=N\O)C1(C)N(O)C(C)(C)C(c2ccc(Br)cc2)=[N+]1[O-]` (stereo not drawn), the figure is -4.23%; as for `O=c1c2ccccc2nc(CSc2nnnn2-c2ccccc2)n1-c1ccccc1`, 52% (active). As for `COc1ccccc1NC(=O)CSc1nc2sc(C)c(C)c2c(=O)n1Cc1ccco1`, the figure is 9.92%; as for `CCOC(=O)CSc1nc2sc3c(c2c(=O)[nH]1)CC(C)(C)OC3`, -2.48%. `C=C(C)Cn1c(N2CCN(CC)CC2)nc2c1c(=O)[nH]c(=O)n2C`: the inhibition was 10.6%. For `O=C(COc1ccc(S(=O)(=O)NCCc2ccccc2)cc1)N1CCCC1`, the inhibition was -8.41%.

Regarding `Cc1ccccc1OCC(=O)Nc1ccc(N2CCN(C(=O)C(C)C)CC2)c(Cl)c1`, the inhibition is -29%. As for `CCOC(=O)N1CCN(CC(=O)c2ccc3c(c2)CCN3)CC1`, the inhibition was 75.5% (active). On to `CCn1c(=O)cc(O)c2ccccc21`, for which the inhibition was -0.16%.

Consider `CCOC(=O)c1ccn(-c2nc(-c3ccco3)cc(C(F)(F)F)n2)n1`, for which the inhibition was -4.86%. As for `COc1ccccc1NC(=O)c1ccc(C)s1`, the inhibition was -6.32%.

Regarding `CCOC(=O)c1c(-n2cnnn2)sc(C)c1C`, the inhibition was 70.4% (active).

Take `COc1ccc(-c2nn3c(-c4ccccc4)nnc3s2)cc1OC`: the inhibition is -38.4%. For `COc1ccc(OC)c(NC(=O)Cn2c(=O)oc3ccccc32)c1`, the inhibition is -1.94%. Regarding `COc1ccccc1Cn1c(=S)[nH]c2cc(C(=O)N3CCN(C)CC3)ccc2c1=O`, the inhibition is -5.95%. As for `Clc1ccc(Cc2nn3c(-c4ccncc4)nnc3s2)cc1`, the inhibition is 53.8% (active). As for `COCCNC(=O)C(c1ccc(C)o1)N(Cc1ccccc1)C(=O)Cn1nnc2ccccc21` (stereo not drawn), the figure is 5.47%; as for `CCSc1nc(=S)n(CC)c(C)c1C(C)=O`, -6.33%. As for `CC(=O)Nc1ccc(-c2nn3c(C)nnc3s2)cc1C`, the figure is -4.83%. Consider `O=C(O)c1cccc2c1C(=O)N(C1CCCCC1)C2`, for which the inhibition is -4.3%. As to `CCN(CC)CCN1C(=O)C(=O)/C(=C(/O)c2ccc(OC)c(OC)c2)C1c1ccccn1` (stereo not drawn), the inhibition was 5.17%. In the case of `CCOC(=O)c1c(C)c(C(=O)NCCc2ccc(S(N)(=O)=O)cc2)c(C)n1CC`, the inhibition is -6.32%. Next, `N#Cc1c(NC(=O)CCCN2C(=O)c3ccccc3C2=O)oc(-c2ccccc2)c1-c1ccccc1`: 19%; `Cc1cc(C)c2c(n1)nn1c(N3CCN(c4cccc(Cl)c4)CC3)cc(C)nc21`: 29.6%; `COc1ccc(OCCCC(=O)Nc2nnc(C3CCCO3)s2)cc1` (stereo not drawn): 8.11%.

For `NC(=O)C1CCN(C2OC(=O)c3ccccc32)CC1` (stereo not drawn), the inhibition was 2.61%. Next, `CCOC(=O)CSc1nnc(-c2ccncc2)o1`: -9.52%; `CCN(CC)CCCN1C(=O)C(=O)/C(=C(/O)c2c(C)nc3ccccn23)C1c1ccc(C)o1` (stereo not drawn): -7.5%. In the case of `CCOc1cc(C(=S)N2CCOCC2)ccc1O`, the inhibition is 91.2% (active).

The values above are taken from PubChem BioAssay AID565 (University of Pittsburgh Molecular Library Screening Center, 2006).
